From PubChem BioAssay AID1626 (SRMLSC, 2009)
Among all 220,000 compounds or so, about 2,000 (0.91%) were called active. About 2% were inconclusive and are not listed. Not all results are given here. Results with a measured potency or affinity are listed apart. A number with no mark means an inactive call. Rule as the data show it: inconclusive = inhibition above about 80% without an active follow-up result; inactive = below that; test concentration not stated here.

Assay: M. tuberculosis H37Rv growth inhibitors, H37Rv strain (AID 1626);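 also: bacteria incubated seven days before Alamar blue readout; 0% = bacteria only wells and 100% = bacteria with antibiotic wells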
Details: stronger effect = higher value, concentration not given here

SMILES | inhibition [%]
COCCCNC(=S)Nc1ccc(C)cc1 | -3.56
COc1cc(OC)c2ccc(=O)oc2c1C(CCN1CCCC(C)C1)c1ccc(N(C)C)cc1 (stereo unspecified) | -10.1
CCCCCc1cc(=O)oc2c(C(CCN3CCN(c4ccccc4)CC3)c3ccc(N(C)C)cc3)c(OC)cc(OC)c12 (stereo unspecified) | 12.8
COc1cc(OC)c2ccc(=O)oc2c1C(CCN1CCCC1)c1ccc(N(C)C)cc1 (stereo unspecified) | -8.24
COc1cc(OC)c2c(C)cc(=O)oc2c1C(CCN1CCOCC1)c1ccc(N(C)C)cc1 (stereo unspecified) | -12.1
COc1ccc(C(CCN2CCCC(C)C2)c2c(OC)cc(OC)c3c(C)cc(=O)oc23)cc1 (stereo unspecified) | 1.05
CCCCCc1cc(=O)oc2c(C(CCN3CCN(c4ccccc4)CC3)c3ccc4c(c3)OCO4)c(OC)cc(OC)c12 (stereo unspecified) | 22.5
COc1ccc(C(CCN2CCCC(C)C2)c2c(OC)cc(OC)c3c2OC(=O)CC3c2cc(OC)c(OC)c(OC)c2)cc1 (stereo unspecified) | -7.36
COc1ccc(C(CCN2CCOCC2)c2c(OC)cc(OC)c3c(C)cc(=O)oc23)cc1 (stereo unspecified) | -3.23
N/C(=N/OC(=O)c1ccccc1F)c1nonc1N | 1.17
S=C(NCC1CCCO1)N1CCN(Cc2ccccc2Cl)CC1 (stereo unspecified) | -6.51
CCOC(=O)c1cnn(CCOC(=O)c2ccccc2F)c1NC(=O)c1ccccc1F | -4.26
Clc1ccc(-c2c(C3=NCCCN3)nnn2-c2ccc(Cl)cc2)cc1 | 2.74
Cc1cc(=O)[nH]c(SCc2nc3ccccc3n2Cc2ccccc2)n1 | -7.65
Cc1ccc(C(=O)Cn2nnc(-c3cccs3)n2)cc1 | -5.53
CCN1CCN(Cc2ccc(NC(=O)c3ccc(C)c(NC(=O)c4nccn4C)c3)cc2C(F)(F)F)CC1 | 2
CCN1CCN(Cc2ccc(NC(=O)c3ccc(C)c(NC(=O)c4ccno4)c3)cc2C(F)(F)F)CC1 | 1.48
CCN1CCN(Cc2ccc(NC(=O)c3ccc(C)c(NC(=O)c4cccc5[nH]ccc45)c3)cc2C(F)(F)F)CC1 | -5.49
CCN1CCN(Cc2ccc(NC(=O)c3ccc(C)c(NC(=O)N4CCNC4=O)c3)cc2C(F)(F)F)CC1 | -4.19
Cc1ccc(S(=O)(=O)N2CCOCC2)cc1NC(=O)CN1CCC(Cc2ccccc2)CC1 | 9.42
CCOC(=O)c1c(C)[nH]c(C)c1C(=O)COC(=O)c1cc2ccccc2cc1O | -1.14
CC(C)(C)C(=O)COC(=O)c1ccccc1O | 10.3
CC1CCN(C(=O)COC(=O)c2cc(Cl)cc(Cl)c2N)CC1 | -13.4

SMILES | inhibition [%]
Cc1cc(C(=O)OCC(=O)N2CC(C)CC(C)C2)c(C)o1 (stereo unspecified) | -6.8
CC(=O)OCC(=O)c1c[nH]c2ccccc12 | -1.25
COc1cccc(C(=O)OCC(=O)c2c[nH]c3ccccc23)c1O | 7.28
CC1CC(C)CN(C(=O)COC(=O)c2ccc[nH]c2=O)C1 (stereo unspecified) | -10
COc1cc2ccccc2cc1C(=O)OCC(=O)N1CCOCC1 | -12.6
COc1ccccc1C/C(N)=N/OC(=O)c1ccc(C)c([N+](=O)[O-])c1 | 3.93
Cc1nnc(SCC(=O)N2CCN(S(=O)(=O)c3ccc(Cl)cc3)CC2)[nH]c1=O | -6.4
COc1ccc(C(=O)CSc2nnc(NC(=O)C3CC(=O)N(c4ccccc4C)C3)s2)cc1 (stereo unspecified) | 2.7
O=C(Nc1c(-c2cccs2)nc2ccccn12)c1ccc2ccccc2c1 | 0.95
CCC(CC)C(=O)Nc1cccc(-c2nc3ccccc3o2)c1 | 0.04
CCN(CC)C(=O)CC(c1ccccc1)c1ccco1 (stereo unspecified) | -14.2
Cc1cc(C)nc(N(C#N)CCOc2ccc(Cl)cc2)n1 | -4.66
Cn1c(=O)c2c(nc(SCCN3CCCCC3)n2Cc2ccccc2)n(C)c1=O | -2.51
CC(C)C(NC(=O)c1ccccc1F)C(=O)Nc1ccc2c(c1)OCO2 (stereo unspecified) | 1.73
CN(C)C(=O)/C(=C\c1cccc(Oc2ccccc2)c1)NC(=O)c1ccccc1 | 4.22
C/C(=N\NC(=O)c1cc(-c2cccnc2)nc2ccccc12)c1ccccc1O | 2.39
O=C(OCC(=O)N1CCCCC1)c1ccccc1SCC(=O)N1CCCCC1 | 9.57
O=C(COC(=O)c1cc(Br)ccc1Cl)NC1CC1 | 26.2
O=C(COc1ccc(Cl)cc1)OCC(=O)N1CCCC1 | 0.56
CCC1CCCCN1C(=O)CCCOc1ccccc1 (stereo unspecified) | -1.7
O=C(COc1ccc(Cl)cc1)OCC(=O)N1CCCCCC1 | 7.95
O=C(OCC(=O)N1CCCC1)c1cc(Br)ccc1Cl | 7.39
Cc1cc(C(=O)OCC(=O)N2CCCC2)c2ccccc2n1 | -17.2

SMILES | inhibition [%]
CCC1CCCCN1C(=O)COC(=O)c1n[nH]c2ccccc12 (stereo unspecified) | -3.06
O=C(CNS(=O)(=O)c1ccccc1)Nc1ccc2c(c1)OCO2 | 0.17
O=C(Nc1ccccc1C(=O)N1CCNCC1)c1ccco1 | -1.36
CC1CCc2nn(CC(=O)Nc3c(F)cc(F)cc3Br)cc2C1 (stereo unspecified) | 0.73
Cc1cc(C(=O)N2CCCC(C(=O)c3cccc(C(F)(F)F)c3)C2)nc(C)n1 (stereo unspecified) | -11
COc1ccc(Cl)cc1-c1csc(N)n1 | -2.91
O=C(CSc1nc2ccc([N+](=O)[O-])cc2[nH]1)c1ccc2ccccc2c1 | 13.4
Cc1ccc(NS(=O)(=O)c2cc(C(=O)NCc3ccccn3)ccc2Cl)cc1C | 4.55
CC(=O)Nc1cccc(NC(=O)c2cc(C)on2)c1 | -10.6
CC(=O)c1ccc(NC(=O)Cn2nc(C)c([N+](=O)[O-])c2C)cc1 | 2.02
CN(C)CCN1CC(C(=O)O)CC1=O (stereo unspecified) | -2.28
CN1CCN(S(=O)(=O)c2ccc(-c3noc(C4CCN(S(C)(=O)=O)CC4)n3)cc2)CC1 | -1.89
O=C(O)c1ccc(N/N=C/c2ccc(OC(=O)c3ccccc3Cl)cc2)cc1 | 4.34
O=C(Oc1ccc(/C=N/O)cc1)c1ccccc1 | 30.8
Cn1c(O)c(N=Nc2nc(-c3ccccc3)cs2)c2ccccc21 | 68
CCc1ccc2[nH]c(O)c(N=NC3=NC(=O)CS3)c2c1 | 1.19
COc1ccc(CCNC2CCCCC2)cc1OC | 5.74
O=C(Nc1ccccn1)c1ccc(Br)c(S(=O)(=O)N2CCCCC2)c1 | 4.83
CCCN(N=Nc1cccc([N+](=O)[O-])c1)c1cccc([N+](=O)[O-])c1 | 1.3
O=c1cc(-c2ccc(O)cc2)oc2cc(O)cc(O)c12 | -7.5
O=c1cc(-c2ccccc2)oc2cc(O)cc(O)c12 | 17.6
Cc1cc(OCC(=O)NC(C)C)ccc1Cl | 8.21
Cc1noc(-c2ccc(C(F)(F)F)cc2)c1NC(=O)Nc1ccc(Cl)cc1 | 13.4

SMILES | inhibition [%]
O=C(O)c1cccc(Cn2c(Cl)c(/C=N/NC(=O)c3ccc(O)cc3)sc2=O)c1 | -11.5
O=c1[nH]c(SCc2ccc([N+](=O)[O-])cc2)nc2[nH]ncc12 | -6.17
CC[C@H]1CC2CN3CCc4c([nH]c5cc(OC)ccc45)[C@](C(=O)OC)(C2)[C@H]13 | -5.98
CC[C@H]1CC2CN3CCc4c([nH]c5ccccc45)C(C(=O)OC)(C2)C13 (stereo partly specified) | 0.73
COC(=O)C1=C(c2cc3ccccc3o2)C[C@@H]2CC[C@H]1N2C(=O)NC(C)C | 19.5
Cn1c(NCc2ccco2)nc2c1c(=O)n(Cc1ccc(Cl)cc1)c(=O)n2C | 7.2
Cn1c(NCc2ccco2)nc2c1c(=O)n(Cc1ccc(Cl)c(Cl)c1)c(=O)n2C | 6.79
COc1ccc(CNc2nc3c(c(=O)n(Cc4ccc(Br)cc4)c(=O)n3C)n2C)cc1 | 34.1
Cn1c(NCc2ccccc2)nc2c1c(=O)n(Cc1ccccc1)c(=O)n2C | -5.24
CC(C)c1nnc(N2C(=O)c3oc4ccccc4c(=O)c3C2c2ccco2)s1 (stereo unspecified) | -6.42
CC(=O)c1ccc(NC(=O)CSc2nnc(Cn3cnc4ccccc43)o2)cc1 | -0.74
CCc1cc2cc3c(cc2nc1SCC(=O)Nc1nnc(C)s1)OCCO3 | -4.07
COc1ccc(CNCCC(c2ccc(OC(C)C)cc2)C(C)C)cc1OC (stereo unspecified) | 45.4
COc1ccc(C(CCNCc2ccccc2)c2ccc(F)cc2)cc1 (stereo unspecified) | -2.55
COc1ccc(CNCCC(c2ccc(F)cc2)c2ccc(OC)cc2)cc1 (stereo unspecified) | 41.6
COc1ccc(C(CCNCc2ccc(OC)c(OC)c2)c2ccc(F)cc2)cc1 (stereo unspecified) | 2.06
COc1ccccc1Nc1nc(N)nc(CSC(=S)N2CCCCC2)n1 | 5.54
CCCc1nnc(SCC(=O)N2CCCCC2C)n1CC (stereo unspecified) | -2.59
CCOc1ccc(-c2ccc(SCC(=O)NCC3CCCO3)nn2)cc1 (stereo unspecified) | 3.18
Cc1cc(=O)[nH]c(SCC(=O)Nc2ccccc2C)n1 | -0.5
COc1ccccc1NS(=O)(=O)c1cccc(C(=O)N/N=C(\C)c2ccc(-n3ccnc3)cc2)c1 | -7.54
C/C(O)=C(/C#N)c1nc2ccccc2[nH]1 | 10.1
